Only some compounds are listed: those with a hit (about 0.82% of all), similar ones and a draw of the others.
E coli Lon inh: inhibits E. coli Lon protease; purified E. coli Lon protease, fluorescence polarization; inhibition, % at 7.94 µM; 360,000 tested, 0.42% active; P0A9M0; in the data active = inhibition above about 13%, passing the limit was not always enough;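 also: 0% = enzyme with probe and DMSO and 100% = no enzyme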
Keap1 Nrf2 FP: Keap1-Nrf2 (human) interaction inhibition; Q14145; Keap1 Kelch-Nrf2 peptide fluorescence polarization, 1536-well; inhibition, % at 9.4 µM; 340,000 tested, 0.15% active; AID 504523; in the data active = inhibition above about 12%;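 also: human Keap1 Kelch domain with fluorescein labeled Nrf2 9mer peptide probe; 0% = neutral control wells and 100% = peptide positive control; higher means more block of Keap1 binding to Nrf2 peptide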
Target sequence (Q14145 whole entry, looked up, the tested form may be a part): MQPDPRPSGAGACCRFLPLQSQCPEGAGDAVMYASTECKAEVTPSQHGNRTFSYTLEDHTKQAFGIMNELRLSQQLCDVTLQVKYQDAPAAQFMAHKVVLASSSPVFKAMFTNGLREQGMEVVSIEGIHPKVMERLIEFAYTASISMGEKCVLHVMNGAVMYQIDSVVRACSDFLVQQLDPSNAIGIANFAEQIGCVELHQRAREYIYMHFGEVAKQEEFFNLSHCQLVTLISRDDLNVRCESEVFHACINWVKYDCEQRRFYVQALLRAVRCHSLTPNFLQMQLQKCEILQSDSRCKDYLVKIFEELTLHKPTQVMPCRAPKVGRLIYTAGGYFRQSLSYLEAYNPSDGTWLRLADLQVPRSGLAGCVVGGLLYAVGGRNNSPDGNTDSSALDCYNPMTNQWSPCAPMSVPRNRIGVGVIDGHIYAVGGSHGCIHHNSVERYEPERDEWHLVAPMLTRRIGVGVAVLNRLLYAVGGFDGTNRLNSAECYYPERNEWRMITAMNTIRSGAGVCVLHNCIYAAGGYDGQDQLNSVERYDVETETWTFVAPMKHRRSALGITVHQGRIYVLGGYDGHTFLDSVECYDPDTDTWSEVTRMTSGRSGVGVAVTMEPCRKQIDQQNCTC
cardiac RTF act: cardiac RTF calcium sensitization; 340,000 tested, 0.24% active; activation, % at 7.2 µM; IANBD-labeled TnC RTF fluorescence at EC20 calcium; 0% EC20 calcium, 100% full calcium;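 active = activation above the mean over all tested compounds plus 3 SD, cut at about 30% in these data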;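 also: rise in fluorescence read as greater calcium sensitivity of cardiac thin filaments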
C-LANA FP: KSHV C-LANA DNA binding inhibition; AID 504423; inhibition, % at 9 µM; 340,000 tested, 0.078% active; MBP-C-LANA/FAM-LBS DNA binding, fluorescence polarization;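 active = highest replicate inhibition at or above 60% at 9 µM, even if other replicates fall short; inactive = all replicates below 60% inhibition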;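 also: 0% = neutral control wells and 100% = 4 µM acridine orange control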
RTF Ca sens inh: cardiac RTF calcium desensitization. IANBD-labeled cardiac RTF, Ca2+ fluorescence. P19429+P45379. inhibition, % at 7.15 µM. AID 493244. 340,000 tested, 0.12% active;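 active = inhibition above the mean inhibition of all tested compounds plus 3 SD, cut at about 17% in these data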;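 also: assay run at fixed EC70 calcium of 1.6 mM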
RTF inh confirm: confirmation of inhibitors of cardiac thin filament calcium sensitivity; shares compounds with RTF Ca sens inh; reconstituted cardiac thin filaments, calcium sensitivity fluorescence; inhibition, % at 7.15 µM; 360 tested, 8% active; AID 504635; in the data active = inhibition above about 18%
DNA intercal 2: counter-screen for C-LANA inhibitors: DNA intercalators. shares compounds with C-LANA FP. Acridine orange-DNA displacement, fluorescence polarization. AC50, µM (titrated, usually from 35 µM), without a hit: top-dose activity change, negative = inhibition. 20 tested, under 10 active. AID 588364;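 active = signal drop with an AC50 no more than ten times the top valid dose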
Keap1 Kelch bind: Keap1 (human) Kelch domain binding; max delta Tm, degrees C; shares compounds with Keap1 Nrf2 FP; Keap1 Kelch thermal shift, delta Tm; active compounds read high; 400 tested, 8% active; AID 651823; in the data active = max delta Tm above about 0.48 degrees C
* marks the source's active call; other numbers are inactive results; . = no result shown.

SMILES | E coli Lon inh | Keap1 Nrf2 FP | cardiac RTF act | C-LANA FP | RTF Ca sens inh | RTF inh confirm | others
CCCCCC(=O)OCc1ccc(C2=CC(=O)CC(C)(C)C2=O)cc1 | -1 | . | . | . | . | .
CC(C)C(C(=O)O)N1C(=O)/C(=C/C=C/c2ccco2)SC1=S (stereo unspecified) | -1 | 13* | -39 | 107* | 83* | 40* | Keap1 Kelch bind=0.91*
Nc1c(C(=O)Nc2ccccc2F)sc2nc(Cc3ccccc3)cc(C(F)(F)F)c12 | -6 | 33* | 49* | 44 | -8 | . | DNA intercal 2=19µM*;Keap1 Kelch bind=-0.2
CC1=NN(c2cccc(C(=O)O)c2)C(=O)/C1=C\C=C\c1ccco1 | -8 | 7 | -36 | 92* | 35* | 11 | DNA intercal 2=9%
Clc1ccc(-c2nnc3sc(-c4ccc(Br)o4)nn23)cc1 | 11 | 4 | 2 | 107* | -16 | . | DNA intercal 2=11%
CN(C)CCNc1ncnc2c1ncn2[C@H]1CN(Cc2cccs2)C[C@@H](CO)O1 | 0 | . | . | . | . | .
Cc1ccccc1OCC(=O)OCC(=O)NCCNC(=O)COC(=O)COc1ccccc1C | 0 | -2 | -10 | 0 | 17* | 0
Cc1cc(NC(=O)CN2CCN(c3ncccn3)CC2)no1 | -8 | -1 | 1 | 0 | 21* | -2
COc1cc(/C=C/CN2CCN(CCC(C)C)C(CCO)C2)ccc1O (stereo unspecified) | -3 | 18* | 2 | 0 | 0 | . | Keap1 Kelch bind=-0.19
COc1cc2c3nnc(-c4ccc(F)cc4)c-3cn(Cc3cccc(F)c3)c2cc1OC | -9 | 1 | 49* | 17 | -63 | .
CCCCNC(=O)C1(C)CCN1C(=O)c1c(F)ccc(C)c1F (stereo unspecified) | -5 | . | . | . | . | .
N#Cc1c(N)[nH]c(C(=O)c2ccccc2)c1-c1ccccc1Br | -5 | . | . | . | . | .
Cc1cscc1NC(=O)/C=C/C(=O)O | 2 | 33* | . | 18 | . | . | Keap1 Kelch bind=-0.18
CSc1ccc(NC(=O)C2(C)CCN2C(=O)Cc2ccc(C(C)(C)C)cc2)cc1 (stereo unspecified) | -5 | . | . | . | . | .
CCOc1cc(C2C(C#N)=C(N)OC3=C2C(=O)CC(C)(C)C3)cc([N+](=O)[O-])c1O (stereo unspecified) | -2 | 1 | -6 | 0 | 0 | .
O=S(=O)(O)c1ccc(O)c2cc(Nc3ccccc3)ccc12 | 3 | 25* | -48 | 120* | 105* | 50* | Keap1 Kelch bind=0.97*
OC(CN1c2ccccc2Sc2ccccc21)Cn1nnc2ccccc21 (stereo unspecified) | 9 | -1 | -1 | 1 | 21* | -8
COCCCN1C(=O)c2ccc(C(=O)Nc3ccc(C)cc3C)cc2C1=O | 6 | 39* | -6 | 2 | -8 | . | Keap1 Kelch bind=-0.14
O=C(O)c1cccc(-n2c(/C=C/c3ccccc3)nc3ccccc3c2=O)c1 | -5 | -5 | -5 | 0 | 5 | .
CC1C(=O)N(Cc2cn(Cc3ccco3)nn2)CCS(=O)(=O)N1Cc1ccc(-c2cccc(N(C)C)c2)cc1 (stereo unspecified) | 6 | . | . | . | . | .
COc1ccc(NC(=O)c2cc(C3CCCCN3C(=O)CCCc3ccccc3)on2)c(C)c1 (stereo unspecified) | -20 | . | . | . | . | .
O=C(O)C1Nc2ccc(Br)cc2C2C=CCC12 (stereo unspecified) | 0 | 7 | -38 | 69* | 60* | 6 | DNA intercal 2=3%
O=C(NCCCCNC(=O)C1CCCC1)C1CCCC1 | 1 | -6 | 4 | 0 | -5 | .
Cn1cccc1/C=C1\SC(=S)N(NC(=O)c2ccccc2Cl)C1=O | -382 | -38 | 10 | -6 | -16 | .
CSc1ccc(/C=N/Nc2cccc(C(=O)O)c2)cc1 | 9 | 1 | -14 | 78* | 26* | 5 | DNA intercal 2=6%
Cc1ccc(C2C3CSCC=C3C(C#N)=C(N)C2(C#N)C#N)cc1 (stereo unspecified) | -19 | -6 | 12 | 1 | -12 | .
Cc1c(N)c(C(C)(C)C)cc(C(C)(C)C)c1[N+](=O)[O-] | 7 | -8 | 0 | 0 | -13 | .

Bioassay records deposited in PubChem by several laboratories.
